The panel holds about 83,000 compounds, 20% with a hit somewhere; the sample as a whole holds those more often.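 In brief: 96-well plates, 48 h treatment, single concentration, percent growth endpoint.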 The source made the active and inactive calls. How the source made its calls: active means growth percent below 10; inactive means the rest.
How the values were obtained:
Experiment in all cases: NCI-60 one-dose screen, 48 h (100 = growth as untreated, 0 = no growth, -100 = all killed)
Conditions in all cases: 10 µM unless noted
T-47D breast = test system: T-47D breast
BT-549 breast = test system: BT-549 breast
MDA-MB-435 melanoma = test system: MDA-MB-435 melanoma
SW-620 colon = test system: SW-620 colon
MCF7 breast = test system: MCF7 breast
HCT-116 colon = test system: HCT-116 colon
HCC-2998 colon = test system: HCC-2998 colon
KM12 colon = test system: KM12 colon

Measured: growth

O=C(O)c1nc(-c2ccccc2)oc1N1CCOCC1
inactive: T-47D breast 82.9% | BT-549 breast 97.5% | MDA-MB-435 melanoma 97.5% | SW-620 colon 96% | MCF7 breast 98.3% | HCT-116 colon 94.6% | HCC-2998 colon 105% | KM12 colon 88.9%

Cc1ccc(S(=O)(=O)n2cc(C(=O)C(=O)N3CCOCC3)c3ccccc32)cc1
inactive: T-47D breast 74.8% | BT-549 breast 87.5% | MDA-MB-435 melanoma 104% | SW-620 colon 101% | MCF7 breast 99.4% | HCT-116 colon 87.1% | HCC-2998 colon 99.6% | KM12 colon 98.7%

Cn1ncc2c(Sc3ccc(Cl)cc3)ncnc21
inactive: T-47D breast 76.1% | BT-549 breast 62.1% | MDA-MB-435 melanoma 92.3% | SW-620 colon 100% | MCF7 breast 87.4% | HCT-116 colon 103% | HCC-2998 colon 85.7% | KM12 colon 95.6%

Nc1nc(Nc2cc(Cl)cc(Cl)c2)nn1S(=O)(=O)c1ccc2ccccc2c1
inactive: T-47D breast 46% | BT-549 breast 90.7% | MDA-MB-435 melanoma 77.5% | SW-620 colon 67.6% | MCF7 breast 32.8% | HCT-116 colon 33.5% | HCC-2998 colon 68.3% | KM12 colon 21.9%

CCCCCCCCCCCCCCCCCCNC(=O)[C@H]1CSC(c2ccc(OC)cc2O)N1 (some centres not stated)
inactive: T-47D breast 60% | BT-549 breast 27.4% | MDA-MB-435 melanoma 25.4% | SW-620 colon 67.3% | MCF7 breast 23.7% | HCT-116 colon 39.3% | HCC-2998 colon 76.7% | KM12 colon 27%

CC1CCC(C)N(C)C1 (configuration not stated)
inactive: T-47D breast 96.9% | BT-549 breast 87.6% | MDA-MB-435 melanoma 111% | SW-620 colon 113% | MCF7 breast 96.5% | HCT-116 colon 97.9% | HCC-2998 colon 85.2% | KM12 colon 110%

CCOC(=O)C1C(=O)C=C(c2ccc(OC)cc2)CC1c1sc(N(C)Cc2ccccc2)nc1Cl (configuration not stated)
inactive: T-47D breast 64.2% | BT-549 breast 94.4% | MDA-MB-435 melanoma 85.1% | SW-620 colon 82.9% | MCF7 breast 83.5% | HCT-116 colon 71.9% | HCC-2998 colon 98.9% | KM12 colon 81.4%

Fc1ccccc1-c1nc(-c2nc3cc(Cl)c(Cl)cc3[nH]2)c2ccccn12
inactive: T-47D breast 31.5% | BT-549 breast 88.9% | MDA-MB-435 melanoma 73.6% | SW-620 colon 80.2% | MCF7 breast 40.5% | HCT-116 colon 37.7% | HCC-2998 colon 96.2% | KM12 colon 80.5%

COc1ccc(-c2cn(-c3cccc(C(=O)/C=C/c4cc(OC)c(OC)c(OC)c4)c3)c(=O)[nH]2)cc1OC
inactive: T-47D breast 62.9% | BT-549 breast 85% | MDA-MB-435 melanoma 83.2% | SW-620 colon 94.5% | MCF7 breast 53.3% | HCT-116 colon 63.6% | HCC-2998 colon 103% | KM12 colon 70.9%

O=C1/C(=C/c2ccc(Cl)cc2)CN(Cc2cn(CCNc3ccnc4cc(Cl)ccc34)nn2)C/C1=C\c1ccc(Cl)cc1
active: T-47D breast -32.6% | BT-549 breast -96.4% | MDA-MB-435 melanoma -98.6% | SW-620 colon -92.5% | MCF7 breast -100% | HCT-116 colon -85.5% | HCC-2998 colon -95.1% | KM12 colon -93.9%

Cc1ccc(-c2cc3nc(-c4ccccc4)nc(C(Cl)Cl)n3n2)cc1
inactive: BT-549 breast 60.3%
active: T-47D breast -47.1% | MDA-MB-435 melanoma -68.3% | SW-620 colon -48.2% | MCF7 breast -10.7% | HCT-116 colon -87.6% | HCC-2998 colon -90.6% | KM12 colon -83.6%

Cc1cc(N/N=C/c2nc(-c3ccccc3)oc2C)c2cc(Br)ccc2n1
inactive: T-47D breast 75.6% | BT-549 breast 93.4% | MDA-MB-435 melanoma 43.4% | SW-620 colon 28.4% | MCF7 breast 46.2% | HCT-116 colon 42% | HCC-2998 colon 100% | KM12 colon 82%

CN1CCN(Cc2ccc(NC(=O)c3cncc(C#Cc4cnc(N)c5cnccc45)c3)cc2C(F)(F)F)CC1
inactive: T-47D breast 22.8% | BT-549 breast 27.4% | MCF7 breast 25.3% | HCC-2998 colon 19.9%
active: MDA-MB-435 melanoma -9.64% | SW-620 colon -10.9% | HCT-116 colon 0.743% | KM12 colon 3.81%

Cc1ccc(-c2cc3nc(C(Cl)Cl)nc(-c4cccnc4)n3n2)cc1
active: MDA-MB-435 melanoma 1.09% | SW-620 colon 0.933% | HCT-116 colon 6.32% | HCC-2998 colon -53.9% | KM12 colon -35.4%
inactive: T-47D breast 37.9% | BT-549 breast 73.4% | MCF7 breast 41.5%

From PubChem BioAssay (NCI)
